According to PubChem BioAssay (NCATS):
“And” between values parts separate entries of the source, which are not always exact repeats. Equal entries are not always repeated. Inconclusive results are not listed. Entries that show only a call come without a potency. The source made the active and inactive calls. Unless noted, calls come from the whole dose curve; as a rule, active = well fitted curve in the direction sought with a large enough effect; inconclusive = small, poorly fitted or top-dose-only effect, or another doubt; inactive = no such curve, though single readings can be large; an effect the other way counts as inactive or inconclusive.

How the values were obtained:
[1] = target: Guanine nucleotide-binding protein G(i) subunit alpha-1 (Homo sapiens) (UniProt P63096); experiment: qHTS Assay for Inhibitors of RGS12 GoLoco Motif Activity (Green Fluorophore) (AID 879);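 note: negative values mean loss of peptide binding seen as reduced polarization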
Sequence of Guanine nucleotide-binding protein G(i) subunit alpha-1 (Homo sapiens) (P63096 whole entry, looked up): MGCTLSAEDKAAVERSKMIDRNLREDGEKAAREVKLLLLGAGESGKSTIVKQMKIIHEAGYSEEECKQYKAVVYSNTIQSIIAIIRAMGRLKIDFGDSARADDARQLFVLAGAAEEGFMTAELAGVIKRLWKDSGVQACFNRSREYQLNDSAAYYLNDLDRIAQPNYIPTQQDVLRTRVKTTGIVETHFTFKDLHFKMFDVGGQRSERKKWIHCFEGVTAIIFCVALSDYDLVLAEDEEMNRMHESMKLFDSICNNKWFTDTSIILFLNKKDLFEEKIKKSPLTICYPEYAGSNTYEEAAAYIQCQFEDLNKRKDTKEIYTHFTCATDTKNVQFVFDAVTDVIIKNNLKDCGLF
Outline: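 A drop in FITC polarization marked displacement of the FITC-tagged RGS12 GoLoco peptide (10 nM) from Gαi1 (50 nM). Compounds were incubated 10 min at room temperature in Tris pH 7.5 buffer containing 150 mM NaCl, 0.1 mM GDP and 0.05% NP40; unlabeled peptide titration served as control.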

[2] = Cell Viability - Jurkat (AID 426;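 active = dose-dependent loss of cell ATP signal giving a full or clear fitted curve, ranked by lower potency value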;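 note: potency is the fitted concentration of half-maximal effect; cells exposed to compound for 40 hours at 37 °C before ATP read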); details: qHTS
Outline: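 Cytotoxicity taken as drop in cellular ATP (CellTiter-Glo luminescence, 20 min room temperature) after 40 hr, 37C treatment of 5000 Jurkat Clone E6-1 cells per well; concentration-response fitted with Hill equation for AC50.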

[3] = Cell Viability - N2a (AID 540); details: N2a mouse neuroblastoma cell viability; activity change, negative = cytotoxicity: at 92.2 µM (top of the series); note: nearly all actives have a fitted effect of over 45% in size
Outline: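 CellTiter-Glo ATP luminescence, read 20 min after reagent at room temperature, reported viability following 40 h compound treatment at 37 °C. N2a mouse neuroblastoma cells seeded 1500/well; Hill equation gave AC50.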

[4] = Cell Viability - SH-SY5Y (AID 544); details: SH-SY5Y neuroblastoma cell viability; viability change, negative = cytotoxic: at 92.2 µM (top of the series);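 note: cells exposed to compound for 40 hours; nearly all actives have a fitted effect of over 55% in size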
Outline: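 Cytotoxicity measured via ATP-dependent luciferase luminescence (CellTiter-Glo) following 40 h, 37 °C exposure of 1500 SH-SY5Y cells per well. Concentration-response data were fitted with the standard Hill equation to give AC50.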

[5] = Cellular Toxicity (caspase-3) H-4-II-E (AID 663); details: Potency: caspase-3 activation;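 note: cells exposed to compound for 16 hr before readout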
Outline: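 Caspase 3/7 activation measured by luminescent aminoluciferin substrate cleavage after 16 hr compound treatment of H-4-II-E cells in complete medium. Increase normalized between DMSO (basal) and 100 uM tamoxifen (100%); Hill-equation AC50 from concentration-response.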

[6] = Cellular Toxicity (caspase-3) NIH 3T3 (AID 666);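 note: caspase signal read after 16 h compound exposure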
Outline: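 Caspase-Glo 3/7 luminescence reported caspase activation in 1000 NIH 3T3 cells/well after 16 h compound exposure at 37 C. DMSO set basal and 100 uM tamoxifen set 100% stimulation; concentration-response modeled with the Hill equation for AC50.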

[7] = MultiTox-Fluor Cytotoxicity Assay - LYMP1-001 - Live Cells (AID 947)
[8] = Cell Viability - LYMP2-004 (AID 966); note: nearly all actives have a fitted effect of over 65% in size
Outline: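 AC50 values come from Hill modelling of concentration-dependent loss of intracellular ATP, measured by CellTiter-Glo luminescence. Human LYMP2-004 lymphoblastoid cells (2500/well) were exposed to compound for 24 h at 37 C.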

[9] = Cell Viability - LYMP2-019 (AID 973); note: nearly all actives have a fitted effect of over 55% in size
Outline: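 AC50 values come from Hill-equation fits of luminescent intracellular ATP (CellTiter-Glo, 30 min, room temperature) following 24 h compound exposure at 37 C. Cells: LYMP2-019 lymphoblastoid line, 2500 per well, in complete culture medium.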

[10] = Cell Viability - LYMP2-025 (AID 976)
Outline: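 Cytotoxicity read as loss of intracellular ATP (luciferase luminescence) after 24 h compound treatment at 37 C. Uses LYMP2-025 lymphoblastoid cells in 1536-well format; Hill-equation modelling gives AC50; tetraoctylammonium bromide as positive control.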

[11] = Cell Viability - LYMP2-012 (AID 982);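 note: cellular ATP by luciferase luminescence where a drop means cytotoxicity; cells exposed to compound for one day before reading; nearly all actives have a fitted effect of over 55% in size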
[12] = Cell Viability - LYMP2-014 (AID 983); note: nearly all actives have a fitted effect of over 50% in size
Outline: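 Intracellular ATP loss, read by luciferase luminescence, measures acute cytotoxicity after 24 h compound exposure of lymphoblastoid LYMP2-014 cells (2500/well, 37 C). Concentration-response data fitted to the Hill equation for AC50.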

[13] = Cell Viability - LYMP2-016 (AID 984); note: nearly all actives have a fitted effect of over 55% in size
Outline: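 qHTS, 1536-well: 2500 LYMP2-016 cells/well, 5 hr 37 C, compound added, 24 hr 37 C, CellTiter-Glo 30 min RT, luminescence. Tetraoctylammonium bromide positive control. AC50 via Hill fit.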

[14] = Cell Viability - LYMP2-018 (AID 985); note: nearly all actives have a fitted effect of over 50% in size
Outline: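 Viability read as CellTiter-Glo luminescence (cellular ATP) after 24 hr compound exposure at 37 C of 2500 LYMP2-018 lymphoblastoid cells/well, pre-plated 5 hr. Hill-equation modelling gave AC50.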

[15] = Cell Viability - LYMP2-026 (AID 989); note: nearly all actives have a fitted effect of over 50% in size
Outline: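 Cytotoxicity read as ATP-dependent luminescence (CellTiter-Glo, 30 min room temperature) after 24 h compound treatment at 37 C. LYMP2-026 lymphoblastoid line seeded at 2500 cells/well; AC50 derived by standard Hill equation.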

[16] = target: Peroxisome proliferator-activated receptor gamma (Homo sapiens) (UniProt P37231); experiment: qHTS assay for small molecule agonists of peroxisome proliferator-activated receptor gamma signaling (AID 588536; active = well fitted curve in the direction sought with a large enough effect in the signal ratio, with a control signal flat, not every such curve was filed as active; the % refers to the signal ratio)
Sequence of Peroxisome proliferator-activated receptor gamma (Homo sapiens) (P37231 whole entry, looked up): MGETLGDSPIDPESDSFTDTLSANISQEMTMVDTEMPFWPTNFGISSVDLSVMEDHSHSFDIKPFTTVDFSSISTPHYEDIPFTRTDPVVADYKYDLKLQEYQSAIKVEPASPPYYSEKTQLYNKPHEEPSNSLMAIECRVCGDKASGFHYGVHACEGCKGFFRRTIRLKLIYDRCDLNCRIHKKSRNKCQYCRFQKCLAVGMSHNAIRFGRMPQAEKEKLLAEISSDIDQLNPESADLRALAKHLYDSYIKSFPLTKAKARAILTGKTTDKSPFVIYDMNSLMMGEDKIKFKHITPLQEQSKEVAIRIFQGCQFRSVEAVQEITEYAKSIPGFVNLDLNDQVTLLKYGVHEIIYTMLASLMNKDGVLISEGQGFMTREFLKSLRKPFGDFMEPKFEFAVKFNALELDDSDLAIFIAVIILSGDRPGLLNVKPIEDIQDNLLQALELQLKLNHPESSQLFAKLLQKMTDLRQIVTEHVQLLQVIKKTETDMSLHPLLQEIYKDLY
Outline: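 Cells were plated and held 6–6.5 h at 37 C, then compounds were added as a titration series. After a further 16 h, CCF4 dye was loaded for 2 h at room temperature and emission at 460/530 nm recorded.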

[17] = qHTS assay for small molecule antagonists of retinoid X receptor alpha signaling (AID 588546); details: HEK293T RXRa-UAS-bla, beta-lactamase ratio, antagonist mode; measured here: W530 green channel, cytotoxicity proxy;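 note: cells stimulated with 9-cis-retinoic acid as agonist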
Outline: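 Beta-lactamase reporter inhibition, read as CCF4 fluorescence ratio (ex 405, em 460/530 nm) after 2 h at RT. HEK293T UAS-bla cells, 2500/well, were stimulated with 9-cis-RA at 500 or 100 nM final alongside test compound for 18 h at 37 C.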

[18] = target: Thyroid hormone receptor beta (Homo sapiens) (UniProt P10828); experiment: qHTS assay for small molecule antagonists of thyroid hormone receptor beta signaling (AID 588547; active = well fitted inhibition curve with a large enough effect in the signal ratio, with a control signal flat, not every such curve was filed as active; the % refers to the signal ratio;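 note: cells stimulated with 0.4 nM T3 agonist during compound exposure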); details: TR-UAS-bla HEK293, beta-lactamase ratio, antagonist mode, 18 h
Sequence of Thyroid hormone receptor beta (Homo sapiens) (P10828 whole entry, looked up): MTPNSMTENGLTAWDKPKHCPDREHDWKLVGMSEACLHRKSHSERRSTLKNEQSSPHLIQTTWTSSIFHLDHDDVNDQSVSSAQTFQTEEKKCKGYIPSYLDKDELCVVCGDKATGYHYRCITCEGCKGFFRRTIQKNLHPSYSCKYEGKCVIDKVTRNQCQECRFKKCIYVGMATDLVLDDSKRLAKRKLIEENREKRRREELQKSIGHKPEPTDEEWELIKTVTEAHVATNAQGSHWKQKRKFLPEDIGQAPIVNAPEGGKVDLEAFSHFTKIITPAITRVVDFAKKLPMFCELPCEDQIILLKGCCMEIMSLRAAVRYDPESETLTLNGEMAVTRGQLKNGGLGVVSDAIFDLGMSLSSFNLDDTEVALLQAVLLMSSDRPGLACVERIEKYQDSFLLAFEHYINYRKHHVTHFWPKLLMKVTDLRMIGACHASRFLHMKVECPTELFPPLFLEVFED
Outline: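 Inhibition of T3-driven (0.4nM final) beta-lactamase reporter activity was measured over 0.59 nM to 92 uM compound after 18 h at 37 C. The cells were GripTite HEK293 TR-UAS-bla in charcoal/dextran-stripped serum, with CCF4 ratio read-out and IC50 from Hill fits.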

[19] = target: Tumor necrosis factor (Homo sapiens) (UniProt P01375); experiment: qHTS assay to identify small molecules that stimulate Tumor Necrosis Factor-alpha (TNF-alpha) secretion (AID 651757; active = well fitted curve in the direction sought with a large enough effect in the signal ratio; the % refers to the signal ratio)
Sequence of Tumor necrosis factor (Homo sapiens) (P01375 whole entry, looked up): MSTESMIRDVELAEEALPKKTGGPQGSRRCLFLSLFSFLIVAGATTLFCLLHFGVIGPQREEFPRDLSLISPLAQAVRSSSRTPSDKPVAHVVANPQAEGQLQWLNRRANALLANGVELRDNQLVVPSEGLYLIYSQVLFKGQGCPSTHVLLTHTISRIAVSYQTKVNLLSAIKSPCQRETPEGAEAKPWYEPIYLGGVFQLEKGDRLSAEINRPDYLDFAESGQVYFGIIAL
Outline: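 Secreted TNF-alpha quantified by TR-FRET sandwich of two labeled anti-TNF-alpha antibodies, incubated 3 hr at room temperature. Preceded by 17 hr, 37 C compound treatment of THP-1 cells at 3000 cells/well.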

[20] = target: Nuclear receptor subfamily 1 group I member 2 (Rattus norvegicus) (UniProt Q9R1A7); experiment: qHTS assay for small molecule activators of the rat pregnane X receptor (rPXR) signaling pathway (AID 651751; call rule not given here); details: rPXR reporter cells, luciferase (One-Glo), 24 h
Sequence of Nuclear receptor subfamily 1 group I member 2 (Rattus norvegicus) (Q9R1A7 whole entry, looked up): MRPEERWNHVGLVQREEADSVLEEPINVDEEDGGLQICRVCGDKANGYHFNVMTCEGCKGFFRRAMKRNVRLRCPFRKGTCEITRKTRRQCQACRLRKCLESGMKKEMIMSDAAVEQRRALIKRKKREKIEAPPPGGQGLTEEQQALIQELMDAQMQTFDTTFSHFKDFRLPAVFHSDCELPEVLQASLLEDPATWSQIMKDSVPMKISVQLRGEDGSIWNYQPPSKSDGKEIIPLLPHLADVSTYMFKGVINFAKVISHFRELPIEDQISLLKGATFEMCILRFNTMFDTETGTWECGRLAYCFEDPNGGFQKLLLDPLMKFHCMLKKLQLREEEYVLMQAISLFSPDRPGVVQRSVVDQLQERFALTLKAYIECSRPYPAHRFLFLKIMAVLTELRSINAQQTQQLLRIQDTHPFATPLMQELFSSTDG

## O=C(O)[C@H]1CCN1
[1]
  outcome: inactive

## C[C@@H](Cc1ccc(O)cc1)NC[C@@H](O)c1cc(O)cc(O)c1
[1]
  outcome: inactive

## COc1ccc2c(c1)[C@]13CCCC[C@@H]1[C@H](C2)NCC3
[1]
  outcome: inactive

## C[C@@]12CC[C@H]3[C@@H](CC=C4C[C@H](OS(=O)(=O)O)CC[C@]43C)[C@H]1CCC2=O
[1]
  outcome: inactive

## COc1ccc2c3c1O[C@@H]1C(=O)CC[C@@]4(O)[C@@H](C2)N(CC2CC2)CC[C@]314
[1]
  outcome: inactive

## C[C@]12CC[C@H](O)C[C@@H]1CC[C@H]1[C@H]2CC[C@]2(C)[C@H](C(=O)CO)CC[C@@H]12
[1]
  outcome: inactive

## N[C@H](CCl)C(=O)O
[1]
  outcome: inactive

## C[N+]1(C)C2CC(OC(=O)C(CO)c3ccccc3)CC1[C@@H]1O[C@H]21 (stereo partly specified)
[1]
  outcome: inactive

## COc1ccc2c(c1O)-c1cccc3c1[C@H](C2)N(C)CC3
[1]
  outcome: inactive

## Oc1ccc2c3c1O[C@@H]1c4[nH]c5c(c4C[C@@]4(O)[C@@H](C2)N(CC2CC2)CC[C@]314)C[C@]1(O)[C@@H]2Cc3ccc(O)c4c3[C@@]1(CCN2CC1CC1)[C@H]5O4
[1]
  outcome: inactive

## COc1cc([C@@H](O)CN)ccc1O
[1]
  outcome: inactive

## C[N+]1(C)CCc2cc3c(cc2[C@@H]1[C@@H]1OC(=O)c2c1ccc1c2OCO1)OCO3
[1]
  outcome: inactive

## CO[C@@H]1CC=C2CCN3CCC4=C(CC(=O)OC4)[C@]23C1
[1]
  outcome: inactive

## C[C@]12CC[C@H](O)CC1=CC[C@@H]1[C@H]2CC[C@]2(C)C(=O)CC[C@H]12
[1]
  outcome: inactive

## C[C@@]12CC[C@H]3[C@@H](CC[C@@H]4C[C@H](O)CC[C@]43C)[C@H]1CC[C@H]2O
[1]
  outcome: inactive

## CCn1cnc2c(Nc3cccc(Cl)c3)nc(N[C@@H]3CCCC[C@H]3N)nc21
[1]
  outcome: inactive

## CC(C)C[C@H](NP(=O)(O)O[C@@H]1O[C@@H](C)[C@@H](O)[C@@H](O)[C@H]1O)C(=O)N[C@@H](Cc1c[nH]c2ccccc12)C(=O)O
[1]
  outcome: inactive

## C=CCN1CC[C@]23c4c5ccc(O)c4O[C@@H]2/C(=N/NC(=O)c2ccccc2)CC[C@@]3(O)[C@H]1C5
[1]
  outcome: inactive

## C[C@@H]1Cc2cc3c(cc2C(c2ccc(N)cc2)=NN1)OCO3
[1]
  outcome: inactive

## CC(=O)c1c(O)c(C)c(O)c(Cc2c(O)c3c(c(C(=O)/C=C\c4ccccc4)c2O)OC(C)(C)C=C3)c1O
[1]
  outcome: inactive

## O=C(O)[C@H]1[C@H](C(=O)O)[C@H]2CC[C@@H]1O2
[1]
  outcome: inactive

## COc1cc(C[C@H](C)N)c(OC)cc1I
[1]
  outcome: inactive

## NC[C@H](O)c1cc(O)c(O)cc1F
[1]
  outcome: inactive

## CC(=O)[C@@H]1CC[C@H]2[C@H]3CC[C@H]4C[C@@H](O)CC[C@]4(C)[C@@H]3CC[C@]12C
[1]
  outcome: inactive

## C[C@@H]1O[C@H]1P(=O)(O)O
[1]
  outcome: inactive

## CCNC(=O)[C@@H]1O[C@@H](n2cnc3c(N)ncnc32)[C@@H](O)[C@H]1O
[1]
  outcome: inactive

## CC(C)N[C@@H](C)Cc1ccc(I)cc1
[1]
  outcome: inactive

## N[C@H](Cn1ccc(=O)[nH]c1=O)C(=O)O
[1]
  outcome: inactive

## NC(=O)CN1C[C@@H](O)CC1=O
[1]
  outcome: inactive

## C[Se]C[C@@H](N)C(=O)O
[1]
  outcome: inactive

## Nc1ncnc2c1ncn2[C@@H]1O[C@@H](COP(=O)(O)CP(=O)(O)OP(=O)(O)O)[C@H](O)[C@@H]1O
[1]
  outcome: inactive

## CCCN1CC[C@@H]2c3cc(O)ccc3CC[C@H]21
[1]
  outcome: inactive

## N[C@H](Cc1ccc(N(CCCl)CCCl)cc1)C(=O)O
[1]
  outcome: inactive

## COC(=O)[C@H](N)CCCN=C(N)N[N+](=O)[O-]
[1]
  outcome: inactive

## CC(=O)OCC1=C(C(=O)[O-])N2C(=O)[C@@H](NC(=O)CCC[C@@H](N)C(=O)[O-])[C@@H]2SC1.[Zn+2]
[1]
  outcome: inactive

## CCN(CC)c1ncnc2c1ncn2[C@@H]1O[C@@H](COP(=O)(O)OP(=O)(O)C(Br)(Br)P(=O)(O)O)[C@H](O)[C@@H]1O
[1]
  outcome: inactive

## C[C@@]12CC[C@H]3[C@@H](CCC4=C(O)C(=O)CC[C@]43C)[C@H]1CCC2=O
[1]
  outcome: inactive

## BrCCc1ccccc1
[2]
  Potency: > 92 µM (inactive)
[3]
  Potency: inactive
[4]
  Potency: inactive
[5]
  Potency: inactive
[6]
  Potency: inactive
[7]
  outcome: inactive
[8]
  Potency: inactive
[9]
  Potency: inactive
[10]
  Potency: inactive
[11]
  Potency: inactive
[12]
  Potency: inactive
[13]
  Potency: inactive
[14]
  Potency: inactive
[15]
  Potency: inactive
[16]
  outcome: inactive
[17]
  max response: 2.46%
[18]
  activity change % (negative = inhibition): -8.86% (inactive)
[19]
  outcome: inactive
[20]
  max response: -6.29% (inactive)

## CCC#N
[2]
  Potency: > 92 µM (inactive)
[3]
  Potency: inactive
[4]
  Potency: inactive
[5]
  Potency: inactive
[6]
  Potency: inactive
[7]
  outcome: inactive
[8]
  Potency: inactive
[9]
  Potency: inactive
[10]
  Potency: inactive
[11]
  Potency: inactive
[12]
  Potency: inactive
[13]
  Potency: inactive
[14]
  Potency: inactive
[15]
  Potency: inactive
[17]
  max response: 15.9%
[18]
  activity change % (negative = inhibition): -12.3% (inactive)
[19]
  outcome: inactive
[20]
  max response: -2.01% (inactive)

## Cc1ccc(N)cc1N
[2]
  Potency: > 92 µM (inactive)
[3]
  Potency: inactive
[5]
  Potency: inactive
[6]
  Potency: inactive
[7]
  outcome: inactive
[8]
  Potency: inactive
[9]
  Potency: inactive
[10]
  Potency: inactive
[11]
  Potency: inactive
[12]
  Potency: inactive
[13]
  Potency: inactive
[14]
  Potency: inactive
[15]
  Potency: inactive
[16]
  outcome: inactive
[17]
  max response: -0.584% and 0.527%
[18]
  activity change % (negative = inhibition): 0.49% (inactive) and -2.4% (inactive)
[20]
  max response: 12.5% (inactive) and 3.01% (inactive)
